Consider 31 compounds from PubChem BioAssay (NCATS).

Assay [1] deals with Calcium and integrin-binding protein 1 (Homo sapiens) (UniProt Q99828). Briefly: Primary qHTS for Identification of Calcium Integrin Binding Protein 1 (CIB1) Competitor (AID 1508620).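 Further: GST tagged CIB1 binding a fluorescein labelled alphaIIb integrin peptide tracer; top concentration of the series differs between compounds.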 In a few lines:
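CIB1-GST (1 uM final) and compound incubated 15 min at room temperature before adding FITC-alphaIIb peptide tracer (100 nM final). Competition for binding read by fluorescence polarization (ex 480, em 540) after another 15 min at room temperature.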

Assay [2] is described as follows: Counterscreen qHTS for small molecule stabilizers of the endoplasmic reticulum resident proteome: GLuc-NoTag assay (AID 1508627). Further: series mostly up to about 76 µM. In a few lines:
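Counterscreen line: SH-SY5Y-GLuc-NoTag cells, treated with compound 19 hr before a 4 hr, 100 nM thapsigargin calcium depletion. Secreted Gaussia luciferase in the medium was measured by luminescence after coelenterazine was added (0.07x final), with cells unlysed.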

A short description of assay [3]: Primary qHTS for small molecule stabilizers of the endoplasmic reticulum resident proteome: Secreted ER Calcium Modulated Protein (SERCaMP) assay (AID 1508630). Further: potency means the concentration at half of the fitted maximal effect. In a few lines:
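The SH-SY5Y reporter protocol was run at 3 concentrations up to 38.3 uM (primary) or 11 concentrations (follow-up): 16 h compound, 100 nM thapsigargin for 4 h, then extracellular luciferase luminescence.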

For assay [4], the target named is Cytochrome P450 2D6 (Homo sapiens) (UniProt P10635). Briefly: Cytochrome P450 family 2 subfamily D member 6 (CYP2D6) small molecule antagonists: luciferase biochemical (cell-free) qHTS assay (AID 1645840; active means well fitted curve in the direction sought with a large enough effect in the repeat runs; an effect the other way counts as inactive or inconclusive; further: potency means the concentration at half of the fitted maximal effect; nearly all actives have a fitted effect of over 55% in size). In a few lines:
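P450-Glo CYP2D6 system: proluciferin substrate converted by enzyme to luciferin, read by luminescence proportional to activity. Enzyme-substrate mix with compound 10 min at room temperature, then NADPH regeneration 1 h before detection reagent.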

Assay [5] concerns the target Cytochrome P450 2C9 (Homo sapiens) (UniProt P11712). Description: Cytochrome P450 family 2 subfamily C member 9 (CYP2C9) small molecule antagonists: luciferase biochemical (cell-free) qHTS assay (AID 1645842; active means well fitted curve in the direction sought with a large enough effect in the repeat runs; an effect the other way counts as inactive or inconclusive; further: series mostly up to about 57 µM; nearly all actives have a fitted effect of over 55% in size). In a few lines:
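P450-Glo CYP2C9 system: proluciferin substrate with enzyme in mix containing 0.4% BSA, 10 min at room temperature, then NADPH regeneration solution added and incubated 1 h at 37C. Detection reagent stopped reaction; luminescence read after 20 min as RLU.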

A short description of assay [6]: Cell Viability qHTS for small molecule stabilizers of the endoplasmic reticulum resident proteome (AID 1508629).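 Further: human SH-SY5Y neuroblastoma cells carrying the GLuc-SERCaMP reporter; compound exposure about 46 h in total before the viability read.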 Particulars: cell viability counter-screen, 100 nM thapsigargin for final 4 h.
Assay [7] can be described thus: Confirmatory qHTS for small molecule stabilizers of the endoplasmic reticulum resident proteome: Secreted ER Calcium Modulated Protein (SERCaMP) assay (AID 1508628). Further: series mostly up to about 76 µM; nearly all actives have a fitted effect of over 40% in size. In a few lines: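 Reporter secretion upon ER calcium depletion (100 nM thapsigargin, 4 h, 37C) is measured as medium luminescence with coelenterazine, after 16 h compound pretreatment of SH-SY5Y-GLuc-SERCaMP cells; primary at three concentrations up to 38.3 uM, follow-up at 11 (up to 76.6 uM).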

Assay [8] in a line: A High-Content qHTS Against Drug Library for the Identification of Small Molecules that Inhibit DYT1 Early Onset Primary Dystonia-Associated Cell Pathology (AID 1645839; calls by dose curve; further: series mostly up to about 46 µM). In a few lines: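 High-content imaging quantified EGFP-TorsinA mislocalization in HEK293-derived cells inducibly expressing DYT1 mutant torsinA, after 48 h exposure to compound given together with tetracycline induction. Cell count served as a toxicity channel alongside %pathology.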

Records with an inconclusive call do not appear. A call without a number means that no potency is given here. Unmarked numbers belong to inactive results. Activity calls are given as the source filed them. Unless noted, the call rests on the fitted dose curve; in most records, active means well fitted curve in the direction sought with a large enough effect; inconclusive means small, poorly fitted or top-dose-only effect, or another doubt; inactive means no such curve, though single readings can be large; an effect the other way counts as inactive or inconclusive.

Chain of Calcium and integrin-binding protein 1 (Homo sapiens) (Q99828 whole entry, looked up): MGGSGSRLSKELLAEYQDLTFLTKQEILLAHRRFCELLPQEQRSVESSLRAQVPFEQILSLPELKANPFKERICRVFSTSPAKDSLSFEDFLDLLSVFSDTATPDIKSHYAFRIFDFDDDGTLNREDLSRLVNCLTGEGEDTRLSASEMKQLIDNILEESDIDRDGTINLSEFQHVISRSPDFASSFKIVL
Chain of Cytochrome P450 2C9 (Homo sapiens) (P11712 whole entry, looked up): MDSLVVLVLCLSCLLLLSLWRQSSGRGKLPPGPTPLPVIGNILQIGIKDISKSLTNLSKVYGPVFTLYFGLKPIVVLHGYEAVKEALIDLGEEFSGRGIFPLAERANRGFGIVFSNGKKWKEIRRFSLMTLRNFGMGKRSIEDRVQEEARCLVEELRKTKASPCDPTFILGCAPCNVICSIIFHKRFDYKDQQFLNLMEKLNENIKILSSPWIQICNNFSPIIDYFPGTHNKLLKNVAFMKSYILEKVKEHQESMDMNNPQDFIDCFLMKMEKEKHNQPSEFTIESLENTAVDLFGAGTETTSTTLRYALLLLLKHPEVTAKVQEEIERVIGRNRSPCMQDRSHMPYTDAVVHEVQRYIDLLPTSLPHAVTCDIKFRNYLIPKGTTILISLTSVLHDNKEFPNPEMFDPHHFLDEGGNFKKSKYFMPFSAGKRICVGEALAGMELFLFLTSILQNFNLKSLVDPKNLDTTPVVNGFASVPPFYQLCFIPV
Chain of Cytochrome P450 2D6 (Homo sapiens) (P10635 whole entry, looked up): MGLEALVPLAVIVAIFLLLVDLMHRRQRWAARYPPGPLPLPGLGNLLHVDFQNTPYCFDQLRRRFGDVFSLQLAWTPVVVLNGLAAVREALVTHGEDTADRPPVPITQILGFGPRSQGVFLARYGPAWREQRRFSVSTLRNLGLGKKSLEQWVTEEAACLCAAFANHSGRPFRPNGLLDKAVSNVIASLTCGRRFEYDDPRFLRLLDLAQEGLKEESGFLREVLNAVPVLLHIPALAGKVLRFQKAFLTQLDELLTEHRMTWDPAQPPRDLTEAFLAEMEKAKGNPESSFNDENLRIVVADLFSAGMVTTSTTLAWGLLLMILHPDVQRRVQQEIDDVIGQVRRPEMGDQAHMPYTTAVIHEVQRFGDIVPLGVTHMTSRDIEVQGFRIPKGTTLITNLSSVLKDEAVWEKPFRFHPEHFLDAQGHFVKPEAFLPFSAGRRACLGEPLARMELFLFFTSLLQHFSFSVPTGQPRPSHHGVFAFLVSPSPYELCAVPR

With `COc1cc2ncnc(Nc3ccc(F)c(Cl)c3)c2cc1OCCCN1CCOCC1`, the Potency entry in assay [1], in assay [2], in assay [3] and in assay [5] was “inactive” each time. In assay [4], the Potency is 4.9 µM (active).

With `CC[C@]1(O)C[C@@H]2CN(CCc3c([nH]c4ccccc34)[C@@](C(=O)OC)(c3cc4c(cc3OC)N(C=O)[C@@H]3C45CCN4CC=C[C@](CC)([C@H]45)[C@@H](OC(C)=O)[C@]3(O)C(=O)OC)C2)C1` (stereo partly drawn), the Potency entry in assay [1] is “inactive”.

As to `COc1ccc(C2Sc3ccccc3N(CCN(C)C)C(=O)C2OC(C)=O)cc1` (stereo not drawn), the Potency result in assay [1] was “inactive”.

On to `CCN(CC)CCOc1ccc(C(=C(Cl)c2ccccc2)c2ccccc2)cc1`, for which the Potency entry in assay [1] was “inactive”.

With `O=C1C(Cl)=C(NCCN2CCOCC2)C(=O)c2ncccc21`, the Potency entry in assay [1] and in assay [3] was “inactive” each time.

Take `CO[C@H]1C[C@@H]2CC[C@@H](C)[C@@](O)(O2)C(=O)C(=O)N2CCCC[C@@H]2C(=O)O[C@H]([C@H](C)C[C@@H]2CC[C@H](OCCO)[C@H](OC)C2)CC(=O)[C@H](C)C=C(C)[C@@H](O)[C@@H](OC)C(=O)[C@H](C)C[C@H](C)C=CC=CC=C1C`: the Potency result in assay [1] is “inactive”.

In the case of `COc1ccc(Cc2ccc(NC(N)=O)cc2)cc1-c1cccc(Cl)c1`, the Potency entry in assay [1] is “inactive”.

For `C=C1C(=O)OC2C=C(C)CCC=C(C)CCC12` (stereo not drawn), the Potency result in assay [1] and in assay [2] was “inactive” throughout.

In the case of `O=C1NC(=O)C(=Cc2ccc(-c3ccc(F)cc3)o2)S1`, the Potency result in assay [1] is “inactive”.

As to `NC(=O)NN=Cc1ccc([N+](=O)[O-])o1`, the Potency result in assay [1] and in assay [3] was “inactive” each time.

For `O=c1c(-c2ccc(O)cc2)coc2cc(O[C@@H]3O[C@H](CO)[C@H](O)[C@H](O)[C@H]3O)ccc12`, in assay [1], the Potency entry is “inactive”.

For the compound `COc1cc(N2CCC(N3CCN(C)CC3)CC2)ccc1Nc1ncc(Cl)c(Nc2ccccc2S(=O)(=O)C(C)C)n1`, the Potency result in assay [1] and in assay [3] was “inactive” throughout.

On to `Cn1cc(C=C2C(=O)Nc3cccnc32)c2ccccc21`, for which, in assay [1], the Potency result was “inactive”. In assay [6], the max response is 16.6%.

Take `C=CCc1ccc(O)c(-c2ccc(O)c(CC=C)c2)c1`: in assay [1], the Potency result was “inactive”.

On to `O=C(Nc1ccccc1-c1cn2c(CN3CCNCC3)csc2n1)c1cnc2ccccc2n1`, for which the Potency result in assay [1] was “inactive”.

On to `O=C(O)c1ccc(-c2c[nH]c3ncc(-c4ccccc4)cc23)cc1C1CCCC1`, for which, in assay [1], the Potency result was “inactive”.

Consider `Clc1ccc(C(c2ccc(Cl)cc2)n2cc[n+](CC(OCc3ccc(Cl)cc3Cl)c3ccc(Cl)cc3Cl)c2)cc1` (stereo not drawn), for which the Potency result in assay [1] and in assay [3] was “inactive” throughout.

With `CN(C)CCC(c1ccccc1)c1ccccn1` (stereo not drawn), the Potency entry in assay [1], in assay [2], in assay [7], in assay [3], in assay [8] and in assay [5] was “inactive” each time.

For `Nc1nc(F)nc2c1ncn2[C@@H]1O[C@H](COP(=O)(O)O)[C@@H](O)[C@H]1O`, in assay [1], the Potency result was “inactive”.

For `Clc1cc(Cl)cc(CNc2ncncc2-c2ccc3c(c2)OCO3)c1`, the Potency result in assay [1] and in assay [3] was “inactive” throughout.

For `C[C@H](NC(=O)C(=O)Nc1ccccc1C(C)(C)C)C(=O)N[C@@H](CC(=O)O)C(=O)COc1c(F)c(F)cc(F)c1F`, the Potency entry in assay [1] was “inactive”.

In the case of `O=c1ccn([C@@H]2O[C@H](CO)[C@H](O)[C@H]2O)c(=O)[nH]1`, the Potency result in assay [1], in assay [2] and in assay [7] was “inactive” each time. Further, the Potency in assay [3] was 1.68 µM (active).

In the case of `CO[C@H]1C[C@@H]2CC[C@@H](C)[C@@](O)(O2)C(=O)C(=O)N2CCCC[C@@H]2C(=O)O[C@H]([C@H](C)C[C@@H]2CC[C@H](OC(=O)C(C)(CO)CO)[C@H](OC)C2)CC(=O)[C@H](C)C=C(C)[C@@H](O)[C@@H](OC)C(=O)[C@H](C)C[C@H](C)C=CC=CC=C1C`, in assay [1], the Potency result was “inactive”.

For `CC(=Cc1ccccc1)C=C1SC(=S)N(CC(=O)O)C1=O`, the Potency entry in assay [1] and in assay [3] was “inactive” throughout.

Take `O=C1NC(=O)C(=Cc2cccc(C(F)(F)F)c2)S1`: the Potency result in assay [1] and in assay [3] was “inactive” each time.

With `CO[C@H]1C[C@@H]2CC[C@@H](C)[C@@](O)(O2)C(=O)C(=O)N2CCCC[C@@H]2C(=O)O[C@H]([C@@H](C)C[C@@H]2CC[C@H](O)[C@H](OC)C2)CC(=O)[C@H](C)C=C(C)[C@@H](O)[C@@H](OC)C(=O)[C@H](C)C[C@H](C)C=CC=CC=C1C`, the Potency result in assay [1] and in assay [3] was “inactive” in each case.

For `O=c1cc(CN2CCOCC2)occ1OCCCCCSc1ccnc2cc(C(F)(F)F)ccc12`, the Potency result in assay [1] and in assay [3] was “inactive” each time.

For `CC(=O)N(C)C1(c2ccccc2)CCN(CCC[C@]2(c3ccc(Cl)c(Cl)c3)CCCN(C(=O)c3ccccc3)C2)CC1`, the Potency entry in assay [1] and in assay [3] was “inactive” in each case.

Take `CC(=O)O[C@]1(C(C)=O)CC[C@@H]2[C@@H]3C[C@H](C)C4=CC(=O)CC[C@]4(C)[C@H]3CC[C@@]21C`: the Potency entry in assay [1] and in assay [3] was “inactive” throughout.

Regarding `CNC(=O)c1ccc2cc(C3(O)CCn4cncc43)ccc2c1` (stereo not drawn), the Potency entry in assay [1] and in assay [3] was “inactive” each time.

For the compound `CO[C@@H](C(=O)N1Cc2[nH]nc(NC(=O)c3ccc(N4CCN(C)CC4)cc3)c2C1)c1ccccc1`, the Potency entry in assay [1] and in assay [3] was “inactive” throughout.
